# Screens (PubChem)
# Shown are actives, neighbours in structure and some others; about 10% of the full set was active somewhere.
# HP1b binding inh – blocks HP1-beta chromodomain binding to methylated histone tails | P83916 | AlphaScreen HP1-beta / biotin-H3K9me3 peptide binding | Potency, µM (highest dose often 114 µM), usual class: inhibitors | 390,000 tested, 0.56% active | AID 540317; also: nearly all actives have a fitted effect of over 70% in size
#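 HP1-beta protein (50 nM final) preincubated 30 min at room temperature with biotinylated H3(1-18)K9me3 peptide (50 nM) in PBS pH 7.4, 0.01% Tween-20, then compound added for 30 min. AlphaScreen streptavidin donor/nickel chelate acceptor beads (10 ug/mL final), 30 min dark, luminescence read.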
# GLS inhibitor – inhibitors of human glutaminase (GLS); O94925; GLS enzymatic activity, qHTS titration; Potency, µM (highest dose often 45.5 µM), hits mostly inhibitors; 410,000 tested, 0.21% active; AID 624170
#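 hKGA in 45 mM KH2PO4 pH 8.2, 0.02% Tween-20 with pin-transferred compounds; 1 mM L-glutamine (stock) plus glutamate oxidase/HRP/Amplex Red coupling added. Fluorescence read initially and after 30 min at RT.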
# G9a inh – G9a (human) methyltransferase inhibition; G9a H3K9 monomethylation, AlphaScreen, 2 h; Potency, µM (titrated, usually from 102 µM), hits mostly inhibitors; 350,000 tested, 8.8% active; AID 504332; also: nearly all actives have a fitted effect of over 75% in size
#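 Enzyme 20 nM + cpd, 15 min RT; add b-H3K9 pep 500 nM / SAM 20 uM; 2 h RT; anti-H3K9me1 Ab 0.5 ug/mL + SA donor / anti-rabbit acceptor beads 20 ug/mL each, 10 min; AlphaScreen read.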
# JMJD2A Tudor – blocks the human JMJD2A Tudor domain. Potency, µM (series often up to 114 µM), hits mostly inhibitors. 390,000 tested, 4.4% active. AID 504339. AlphaScreen JMJD2A-Tudor / H3K4me3 peptide binding; also: nearly all actives have a fitted effect of over 50% in size
# Target sequence (O75164 whole entry, looked up, the tested form may be a part): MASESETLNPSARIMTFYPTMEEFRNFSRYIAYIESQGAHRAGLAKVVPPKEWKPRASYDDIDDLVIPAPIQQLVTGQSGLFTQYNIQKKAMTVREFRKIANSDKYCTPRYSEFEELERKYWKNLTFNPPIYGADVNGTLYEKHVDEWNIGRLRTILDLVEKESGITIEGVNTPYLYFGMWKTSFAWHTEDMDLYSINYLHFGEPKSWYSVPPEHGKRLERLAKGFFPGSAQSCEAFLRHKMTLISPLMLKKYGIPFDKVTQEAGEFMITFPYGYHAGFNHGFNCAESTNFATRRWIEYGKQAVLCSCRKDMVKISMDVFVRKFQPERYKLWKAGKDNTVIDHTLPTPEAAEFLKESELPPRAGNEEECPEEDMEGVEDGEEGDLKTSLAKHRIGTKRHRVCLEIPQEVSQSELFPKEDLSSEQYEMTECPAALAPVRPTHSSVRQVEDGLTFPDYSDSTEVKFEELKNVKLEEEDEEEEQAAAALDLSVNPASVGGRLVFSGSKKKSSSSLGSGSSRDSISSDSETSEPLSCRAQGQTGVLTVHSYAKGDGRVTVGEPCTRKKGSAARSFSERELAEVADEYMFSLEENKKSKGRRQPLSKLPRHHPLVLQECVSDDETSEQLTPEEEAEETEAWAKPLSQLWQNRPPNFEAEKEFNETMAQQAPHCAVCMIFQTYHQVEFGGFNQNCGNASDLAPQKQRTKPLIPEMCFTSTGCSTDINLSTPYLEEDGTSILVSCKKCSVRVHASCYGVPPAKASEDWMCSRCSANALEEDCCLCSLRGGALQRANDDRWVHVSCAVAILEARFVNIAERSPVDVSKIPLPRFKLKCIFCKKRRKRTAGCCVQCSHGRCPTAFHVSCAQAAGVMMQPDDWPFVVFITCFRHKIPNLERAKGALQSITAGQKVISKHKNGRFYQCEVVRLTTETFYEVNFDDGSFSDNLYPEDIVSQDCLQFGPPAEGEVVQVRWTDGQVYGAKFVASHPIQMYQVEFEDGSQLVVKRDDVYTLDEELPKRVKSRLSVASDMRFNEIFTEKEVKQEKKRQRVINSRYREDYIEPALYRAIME
# BAZ2B inh – BAZ2B (human) inhibition; 360,000 tested, 4.4% active; AID 504333; Q9UIF8; AlphaScreen BAZ2B-H3K14Ac peptide displacement; Potency, µM (top dose mostly 114 µM), usual class: inhibitors; also: nearly all actives have a fitted effect of over 60% in size
#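 AlphaScreen displacement: compounds (up to 110uM) incubated 30 min at room temperature with a preformed 50 nM BAZ2B/50 nM biotinylated H3K14Ac peptide complex in PBS pH 7.4 with Tween-20. Donor and acceptor beads at 10 ug/mL final added, 20 min light-protected before reading.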
# L3MBTL1 block – inhibitors of human L3MBTL1 | Q9Y468 | AlphaScreen L3MBTL1–H3K9me1 peptide binding | Potency, µM (doses to about 57.1 µM), most hits filed as inhibitors | 230,000 tested, 0.66% active; also: nearly all actives have a fitted effect of over 60% in size
#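 L3MBTL1 50 nM + b-AHA-H3(1-15)K9me1 75 nM, 30 min RT; compound added, 30 min RT; streptavidin donor/Ni-chelate acceptor beads 10 ug/mL each final, 30 min RT dark; AlphaScreen read.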
# Hits are given with their value; n = inactive; u = inconclusive; x = no result shown; ! = not active in a repeat; [ ] = remark or other dose. Calls follow the shape of the dose curve; as a rule, active = well fitted curve in the direction sought with a large enough effect; inconclusive = small, poorly fitted or top-dose-only effect, or another doubt; inactive = no such curve, though single readings can be large; an effect the other way counts as inactive or inconclusive.
SMILES,HP1b binding inh,GLS inhibitor,G9a inh,JMJD2A Tudor,BAZ2B inh,L3MBTL1 block
COc1ccc(NC(=O)CSc2nc3ncccc3[nH]2)cc1OC,n,x,n,n,n,x
CCOc1ccccc1NC(=S)/C(=C(\[O-])c1ccc2c(c1)OCCO2)[n+]1ccc(CC)cc1,u,n,8.91µM,n,u,x
COc1ccc(CN(C)CCc2ccccn2)cc1OC,n,n,3.2µM,35µM,32µM,n
COC(=O)/C=C1\N/C(=N/c2nc(C)c3cc(OC)ccc3n2)NC1=O,n,n,n,n,n,n
COc1ccc(-c2[nH]c(-c3ccc(C)cc3)nc2SCC(=O)NC2CCCC2)cc1,n,n,50.1µM,u,u,n
CCC(C)(C)n1nnnc1C(c1cc2cccc(C)c2[nH]c1=O)N1CCCC1 (stereo not given),n,n,11µM,n,n,n
Fc1cccc(Cl)c1-c1nnc2ccc3ccccc3n12,n,n,32µM,n,x,n
O=C(N/N=C/c1ccccn1)c1cccc(S(=O)(=O)Nc2ccccc2Cl)c1,n,n,n,n,u,n
COc1ccc(N2CCN(C(=O)c3ccc4nc(N5CCCCC5)sc4c3)CC2)cc1,n,n,8.9µM,n,40µM,n
COCCN(C(=O)COC(=O)c1ccccc1NCc1ccco1)c1c(N)n(Cc2ccccc2)c(=O)[nH]c1=O,n,n,79µM,n,n,n
Cn1c(-c2sc3cc(C(F)(F)F)cnc3c2-c2cccnc2)n[nH]c1=S,n,n,3.55µM,n[11.4 µM],n,x
c1ccc(CN2CCOCC2)nc1,n,n,x,11µM,x,x
COc1ccc(/C=C2/SC(=S)N(CCCC(=O)N3CCN(C)CC3)C2=O)cc1,u,n,u,u,32µM,x
CSc1ccc(C(=O)C2CCCN(Cc3cccn3-c3cccnc3)C2)cc1 (stereo not given),u,n,u,45µM,u,n
COc1cccc(C2=Nc3cccc4cccc(c34)N2)c1,u,11µM,16µM,50µM,40µM,n
CC(=O)c1cccc(NC(=O)c2nc(-c3ccccc3)n(-c3ccccc3C)n2)c1,n,n,n,n,n,x
Cc1cccc(OC(=O)CSc2nnc(-c3ccc4c(c3)OCO4)o2)c1C,n,n,n,n,n,x
Cc1ccc(-n2c(=O)c3c(c4cc(C)ccc4n3C)n(CC(=O)Nc3c(C)cccc3C)c2=O)cc1,n,n,n,n,n,x
O=C(CSc1nc2ncccc2[nH]1)c1cccc([N+](=O)[O-])c1,n,n,39.8µM,n,n,n
Cc1cccc(NC(=O)C(=O)NCCc2sc(-c3ccccc3)nc2C)c1C,n,n,n,n,n,x
C#CCOCCOCCOCCNc1nc(N2CCN(C(=O)[C@H](Cc3ccc(O)cc3)n3cc([C@@H](N)C(C)CC)nn3)CC2)nc(N2CCN(C(=O)[C@H](Cc3cc4ccccc4[nH]3)n3cc([C@@H](N)CC(C)C)nn3)CC2)n1 (stereo not given in full),u,n,u,44.7µM,35.5µM,n
COc1ccccc1CNCCCCCCNCCCCCCCCNCCCCCCNCc1ccccc1OC,x,x,10µM!,x,x,x
CCOC(=O)c1c(C)n(C)c2ccc(OC)c(NC(=O)CN3CCN(C(=O)c4ccco4)CC3)c12,n,n,31.6µM,n,n,n
Cn1c(=O)n(C)c2cc([N+](=O)[O-])c(N3CCN(S(=O)(=O)c4ccccc4)CC3)cc21,n,n,u,u,u,n
Cc1ccc(C(=O)CSc2nc3cc(S(=O)(=O)N4CCOCC4)ccc3o2)cc1,n,n,31.6µM,n,n,n
SMILES,HP1b binding inh,GLS inhibitor,G9a inh,JMJD2A Tudor,BAZ2B inh,L3MBTL1 block
Cc1c(NC(=O)CN2CCN(c3ccc(O)cc3)CC2)c(=O)n(-c2ccccc2)n1C,u,n,6.3µM,28µM,x,n
COc1ccc(C(=O)Nc2ccccc2N2CCOCC2)cc1S(=O)(=O)N1CCCC1,n,n,n[12.7 µM],n,n,n
Cc1ccc(OCCCCN2CCCCC2)c(C)c1,n,n,n,n,n,n
COc1ccccc1N1CCN(Cc2cc(Br)c(O)c3ncccc23)CC1,n,n,8.91µM,39.8µM,12.6µM,x
COc1ccccc1NC(=O)Cn1c(=O)n(CCc2ccccc2)c(=O)c2c3c(sc21)CN(C(C)=O)CC3,n,n,n,n,n,x
Cc1ccc(S(=O)(=O)N2CCCN(Cc3nc4ccccc4c(=O)[nH]3)CC2)cc1,n,n,25µM,u,n,n
COc1cc(NC(=O)Nn2cnnc2)cc(OC)c1OC,n,n,44.7µM,n,n,x
COc1ccc(-n2nnnc2C2CCN(S(=O)(=O)c3ccc(C)cc3)CC2)cc1,n,n,n,n,n,x
Cc1cccc(Cn2nnc3c2C(=O)c2ccccc2C3=O)c1,n,x,u,n,13µM,n[11.4 µM]
COc1ccc(NCc2nnc(SCc3ccc(Cl)cc3)n2-c2ccccc2)cc1,u,n,u,45µM,22µM,u
Cc1ccc2c(c1)c1c(n2CC(O)CNC2CCCCC2)CCCC1 (stereo not given),u,n,39.8µM,31.6µM,50.1µM,x
C[C@H]1CC[C@H]2C(=O)N3[C@H](c4cccc(N5CCCC5=O)c4)[C@@H](C)CC[C@H]3C(=O)N2[C@@H]1c1cccc(N2CCCC2=O)c1,x,x,50.1µM,x,n,n
COc1cc(NS(=O)(=O)c2ccc3c(c2)CCCN3C(C)=O)cc(OC)c1OC,n,n,n,n,n,x
CC1CCc2nc3ccc(S(=O)(=O)N4CCC(C(=O)N5CCCCC5)CC4)cc3c(C(=O)O)c2C1 (stereo not given),n,n,44.7µM,n,n,x
Cc1cccc(C)c1NC(=O)CN1CCCCCC1,x,n,n[12.7 µM],x,x,x
O=C(CN1C(=O)CC(c2ccccc2)Sc2ccccc21)Nc1cccc(Cl)c1 (stereo not given),n,n,n,n,n,x
CCN1C(=O)c2ccccc2S(=O)c2ccc(C(=O)N3CCN(c4cccc(Cl)c4)CC3)cc21 (stereo not given),n,n,n,n,u,x
CC1CC(C)CN(c2nc(N(C)c3ccccc3)nc(N)c2[N+](=O)[O-])C1 (stereo not given),n,n,10µM,40µM,u,n
CCCN1CNc2c(c(=O)[nH]c(=S)n2CCc2cc(C)ccc2C)C1,n,x,x,n,x,x
Cc1nc(NCCCn2ccnc2)c2ccccc2n1,n,n,n,89µM,n,n
O=S(=O)(Nc1ccc(O)c(Sc2nc3ccccc3s2)c1)c1cc(Cl)ccc1Cl,n,n,11µM,u,u,x
COc1cc(NC(=O)CSc2nc(C)c(C(=O)Nc3ccccc3)c(-c3ccc(OC)c(OC)c3)c2C#N)c(OC)cc1Cl,n,n,n,n,n,x
CCOc1ccc(CNC(=O)Cn2ccc3cc(S(=O)(=O)N4CCCCC4)ccc32)cc1,n,n,n,n,n,x
COc1ccccc1NC(=O)Cn1c(=O)c(CNc2ccccc2)cc2cc(OC)c(OC)cc21,n,n,u,n,n,x
Nc1cc(C(=O)O)ccc1N1CCCCC1,n,n,u,u,u,u
